Screening data as filed in PubChem.
G9a inh = qHTS Assay for Inhibitors of Histone Lysine Methyltransferase G9a. Histone-lysine N-methyltransferase EHMT2 (Homo sapiens), Q96KQ7. G9a H3K9 monomethylation, AlphaScreen, 2 h. Potency, µM (top dose mostly 102 µM), for the others: at the top dose activity, negative = inhibition, usual class: inhibitors. hit rate 8.8% among 350,000. AID 504332, 2011; further: on the % scale 0 is the no-effect control and ±100 the full control effect; nearly all actives have a fitted effect of over 75% in size
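Methyltransferase reactions run at room temperature for 2 h (20 nM enzyme, 500 nM biotin-H3K9 peptide, 20 uM SAM) after a 15 min compound preincubation; product detected by AlphaScreen beads and anti-H3K9me1 antibody.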
BAZ2B inh = qHTS Assay for Inhibitors of BAZ2B; Potency, µM (doses to about 114 µM), inactives show top-dose activity change, negative = inhibition, most hits filed as inhibitors; Bromodomain adjacent to zinc finger domain protein 2B (Homo sapiens), Q9UIF8; AlphaScreen BAZ2B-H3K14Ac peptide displacement; hit rate 4.4% among 360,000; AID 504333, 2011; further: on the % scale 0 is the no-effect control and ±100 the full control effect; nearly all actives have a fitted effect of over 60% in size
Target sequence (Q9UIF8 whole entry, looked up, the tested form may be a part): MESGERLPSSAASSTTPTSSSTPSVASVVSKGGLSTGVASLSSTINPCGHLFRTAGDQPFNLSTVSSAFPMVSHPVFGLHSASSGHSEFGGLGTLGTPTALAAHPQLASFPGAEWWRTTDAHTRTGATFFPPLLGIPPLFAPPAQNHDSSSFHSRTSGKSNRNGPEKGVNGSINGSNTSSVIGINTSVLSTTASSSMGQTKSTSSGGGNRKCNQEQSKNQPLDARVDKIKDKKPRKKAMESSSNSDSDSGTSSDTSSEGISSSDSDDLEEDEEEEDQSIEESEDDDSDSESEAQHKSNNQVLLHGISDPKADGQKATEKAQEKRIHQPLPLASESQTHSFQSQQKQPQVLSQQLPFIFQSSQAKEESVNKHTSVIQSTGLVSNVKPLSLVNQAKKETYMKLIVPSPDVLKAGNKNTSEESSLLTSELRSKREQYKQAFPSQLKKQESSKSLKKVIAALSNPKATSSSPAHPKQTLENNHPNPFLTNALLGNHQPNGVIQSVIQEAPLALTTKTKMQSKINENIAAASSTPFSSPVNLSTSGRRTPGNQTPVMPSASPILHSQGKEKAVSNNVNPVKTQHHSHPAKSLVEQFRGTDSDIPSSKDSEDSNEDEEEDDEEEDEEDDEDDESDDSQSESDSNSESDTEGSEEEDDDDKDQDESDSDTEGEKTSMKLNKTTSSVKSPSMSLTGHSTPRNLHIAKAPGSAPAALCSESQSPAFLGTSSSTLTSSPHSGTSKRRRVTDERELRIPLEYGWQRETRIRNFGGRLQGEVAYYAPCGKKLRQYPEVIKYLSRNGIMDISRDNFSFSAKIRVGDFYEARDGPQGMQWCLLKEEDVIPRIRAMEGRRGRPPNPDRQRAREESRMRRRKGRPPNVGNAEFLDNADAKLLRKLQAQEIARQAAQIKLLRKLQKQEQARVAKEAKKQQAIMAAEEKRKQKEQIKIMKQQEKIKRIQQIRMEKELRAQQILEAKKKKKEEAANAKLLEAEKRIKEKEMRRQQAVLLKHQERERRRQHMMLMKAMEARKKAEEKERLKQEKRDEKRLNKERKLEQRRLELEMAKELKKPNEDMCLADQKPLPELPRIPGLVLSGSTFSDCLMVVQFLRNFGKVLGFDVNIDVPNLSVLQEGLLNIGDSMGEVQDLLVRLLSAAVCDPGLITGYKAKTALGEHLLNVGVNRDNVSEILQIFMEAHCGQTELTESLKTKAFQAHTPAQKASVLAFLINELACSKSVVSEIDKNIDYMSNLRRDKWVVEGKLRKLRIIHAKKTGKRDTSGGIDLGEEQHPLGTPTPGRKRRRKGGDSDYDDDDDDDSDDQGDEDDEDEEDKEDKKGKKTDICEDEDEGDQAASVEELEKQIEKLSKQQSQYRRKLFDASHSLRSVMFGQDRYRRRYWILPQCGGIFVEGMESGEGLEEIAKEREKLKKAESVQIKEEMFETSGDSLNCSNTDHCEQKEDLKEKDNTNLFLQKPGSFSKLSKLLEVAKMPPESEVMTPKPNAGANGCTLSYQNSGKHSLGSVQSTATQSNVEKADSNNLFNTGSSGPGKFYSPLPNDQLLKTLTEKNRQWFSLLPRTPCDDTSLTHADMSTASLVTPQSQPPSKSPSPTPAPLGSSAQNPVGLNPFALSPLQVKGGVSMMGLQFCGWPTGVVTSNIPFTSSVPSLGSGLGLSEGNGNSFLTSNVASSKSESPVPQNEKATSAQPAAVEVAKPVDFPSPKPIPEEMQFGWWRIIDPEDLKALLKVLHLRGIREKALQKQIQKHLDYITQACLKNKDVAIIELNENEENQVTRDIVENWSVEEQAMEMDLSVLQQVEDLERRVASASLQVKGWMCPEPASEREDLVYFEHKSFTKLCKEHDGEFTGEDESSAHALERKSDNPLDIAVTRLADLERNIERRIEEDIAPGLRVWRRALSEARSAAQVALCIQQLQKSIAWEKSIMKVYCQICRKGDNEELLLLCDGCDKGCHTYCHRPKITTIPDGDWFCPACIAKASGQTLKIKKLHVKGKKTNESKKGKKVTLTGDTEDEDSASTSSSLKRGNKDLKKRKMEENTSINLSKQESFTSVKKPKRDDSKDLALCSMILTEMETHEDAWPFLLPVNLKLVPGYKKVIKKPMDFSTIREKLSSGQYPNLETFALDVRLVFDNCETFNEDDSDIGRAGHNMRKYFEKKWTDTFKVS
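In this displacement format the biotinylated H3(5-23) peptide acetylated at Lys14 serves as ligand at 50 nM, with BAZ2B at 50 nM in PBS pH 7.4 containing 0.01% Tween-20. Donor and acceptor beads are 10 ug/mL final.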
HP1b binding inh = HTS for Inhibitors of HP1-beta Chromodomain Interactions with Methylated Histone Tails. Chromobox protein homolog 1 (Homo sapiens), P83916. AlphaScreen HP1-beta / biotin-H3K9me3 peptide binding. Potency, µM (highest dose often 114 µM), without a hit: top-dose activity change, negative = inhibition, hits mostly inhibitors. hit rate 0.56% among 390,000. AID 540317, 2011; further: nearly all actives have a fitted effect of over 70% in size
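HP1-beta protein (50 nM final) preincubated 30 min at room temperature with biotinylated H3(1-18)K9me3 peptide (50 nM) in PBS pH 7.4, 0.01% Tween-20, then compound added for 30 min. AlphaScreen streptavidin donor/nickel chelate acceptor beads (10 ug/mL final), 30 min dark, luminescence read.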
JMJD2A Tudor = qHTS Assay for Inhibitors of JMJD2A-Tudor Domain. AID 504339, 2011. hit rate 4.4% among 390,000. Potency, µM (series often up to 114 µM), without a hit: at the highest dose activity change, negative = inhibition, actives largely listed as inhibitors. Lysine-specific demethylase 4A (Homo sapiens), O75164. AlphaScreen JMJD2A-Tudor / H3K4me3 peptide binding; further: on the % scale 0 is the no-effect control and ±100 the full control effect; nearly all actives have a fitted effect of over 50% in size
L3MBTL1 inh = qHTS Assay for the Inhibitors of L3MBTL1 | AlphaScreen L3MBTL1–H3K9me1 peptide binding | Lethal(3)malignant brain tumor-like protein 1 (Homo sapiens), Q9Y468 | Potency, µM (highest dose often 57.1 µM), without a hit: at the highest dose activity, negative = inhibition, hits mostly inhibitors | hit rate 0.66% among 230,000; further: on the % scale 0 is the no-effect control and ±100 the full control effect; nearly all actives have a fitted effect of over 60% in size
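AlphaScreen assay: L3MBTL1 (50 nM final) was preincubated 30 min at room temperature with biotinylated H3(1-15)K9me1 peptide (75 nM final), then 30 min with library compounds; streptavidin donor and nickel chelate acceptor beads (10 ug/mL final) added, 30 min dark.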
Sfp inh = qHTS Assay for Inhibitors of Bacillus subtilis Sfp phosphopantetheinyl transferase (PPTase); 4'-phosphopantetheinyl transferase ffp (Bacillus subtilis), Q9F4F7; Biochemical Sfp PPTase activity, qHTS; Potency, µM, without a hit: largest response in the series, negative = inhibition, hits mostly inhibitors; hit rate 3.5% among 310,000;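 further: the enzyme is Sfp with the accession as filed and its product quenches rhodamine fluorescence; 0% = enzyme reaction without inhibitor and -100% = no enzyme wells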
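Buffer: 50 mM Hepes-Na pH 7.6, 10 mM MgCl2, 0.01% Nonidet P-40, 0.01% BSA. Enzyme 15 nM, pre-exposed to compound 15 min; substrates then added and fluorescence change tracked over 30 min.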
* = called active by the depositor; ? = inconclusive; / = no result shown; [ ] = another dose, or the depositor's remark. This is a sample that favours compounds with a hit; in the whole collection about 12% have one here. The call rests on the fitted dose curve; in most records, active means well fitted curve in the direction sought with a large enough effect; inconclusive means small, poorly fitted or top-dose-only effect, or another doubt; inactive means no such curve, though single readings can be large; an effect the other way counts as inactive or inconclusive. Potency means the concentration at half of the fitted maximal effect.

SMILES	G9a inh	BAZ2B inh	HP1b binding inh	JMJD2A Tudor	L3MBTL1 inh	Sfp inh
COc1ccc(-c2ccc3c(N)c(C(=O)c4ccc(OC)c(OC)c4)sc3n2)cc1	2.8µM*	-26%	8%	?	/	-16%
O=C(Nc1cc(OC(=O)C(F)(F)F)c2nonc2c1OC(=O)C(F)(F)F)C(F)(F)F	/	/	-6%[57 µM]	-8%[57.1 µM]	/	/
COc1ccc(N2CCN(C(=O)c3cccc(NC(=O)c4nsc5ccccc45)c3)CC2)cc1	10µM*	7.9µM*	?	?	/	/
Cc1ccc(C2C(C(=O)c3cc4ccccc4o3)=C(O)C(=O)N2c2cc(C)on2)cc1 (stereo not given)	0%[0.0925 µM]	?	-25%[57 µM]	?	/	15%
C/C(=N\NC(=O)c1nnn(-c2nonc2N)c1CN1CCC(C)CC1)c1cccc(Br)c1	-23%	-14%	63%	-30%	/	6%
Cc1ccc2occ(CC(=O)Nc3ccc(S(=O)(=O)N4CCC(C)CC4)cc3)c2c1	?	-13%	11%	-28%	/	/
COc1ccc(C(=O)N2CCC3(CCN(Cc4ccc(C#N)cc4)CC3)CC2)cc1	-5%[12.7 µM]	/	/	/	/	7%
CCOC(=O)c1ccc(-c2ccc(CO)o2)cc1	45µM*	0%[57.1 µM]	-3%	-31%	-4%	-13%
COc1ccc(C(=O)Nc2c(O)ccc3ccccc23)cc1OC	/	/	13%	-21%	/	/
COc1ccc(N2CCN(C(c3ccc4ncccc4c3)c3nnnn3C(C)(C)C)CC2)cc1 (stereo not given)	?	35µM*	-12%	?	?	1%
COc1cc(NC(=O)CSc2cc(=O)n(C)c3ccccc23)cc(OC)c1OC	-7%[59 µM]	/	4%	-12%	/	/
O=C(/C=C/c1ccco1)N1CCN(S(=O)(=O)c2cccs2)CC1	40µM*	?	?	?	?	16µM*
CC(C)COc1ccc(C(=O)Nc2cc(-c3ccccc3)no2)cc1	2%[59 µM]	-10%	28%	-2%	/	/
O=C(Cc1ccc(Cl)cc1)Nc1nnc2n1CCS2	?	56µM*	13%[57 µM]	?	/	/
COc1ccc(OC)c(CNS(=O)(=O)c2ccc3c(c2)CCCN3C(C)=O)c1	24%[59 µM]	4%	19%[57 µM]	-13%	/	/
NC(=O)c1ccc(NC(=O)COc2coc(CN3CCc4ccccc4C3)cc2=O)cc1	50µM*	?	24%	-16%	-5%	/
CCc1cnc2c(c1SCC(=O)c1ccc(OC)cc1)c(=O)n(C)c(=O)n2C	1%[59 µM]	1%	43%	-4%	/	/
O=[N+]([O-])c1ccc(S(=O)(=O)N2CCN(C3CCN(Cc4ccccc4)CC3)CC2)cc1	32µM*	28µM*	50µM*	1.8µM*	/	-45%
O=C(NNS(=O)(=O)c1ccc([N+](=O)[O-])cc1)c1ccccc1	/	/	9%	?	/	/
CCOc1ccc(Br)cc1C1C(C(=O)OC)=C(N)Oc2cc(N(C)C)ccc21 (stereo not given)	?	?	?	50µM*	/	4%
O=C(c1ccc2c(c1)N(Cc1ccc(Cl)cc1)C(=O)c1ccccc1S2(=O)=O)N1CCC(Cc2ccccc2)CC1	-38%[59 µM]	-23%	18%	-20%	/	/
Cc1cccc2cc(C3CC(c4cccs4)=NN3C(=O)CCC(=O)O)c(Cl)nc12 (stereo not given)	6%[59 µM]	?	0%	32µM*	10%	1%
O=C(Nc1ccc(CN2CCCCC2)cc1)c1c(F)c(F)c(F)c(F)c1F	25%[12.7 µM]	-16%	4%	-9%	-6%	13%
COc1ccc(CN2COc3ccc4c(-c5ccccc5)cc(=O)oc4c3C2)cc1	35%[59 µM]	40%	112%	-11%	/	/
CC(Oc1ccccc1)C(=O)OCc1cc(=O)n2nc(C(C)C)sc2n1 (stereo not given)	18%[59 µM]	-4%	7%	-4%	/	/
SMILES	G9a inh	BAZ2B inh	HP1b binding inh	JMJD2A Tudor	L3MBTL1 inh	Sfp inh
O=C1C2C3C=CC(C3)C2C(=O)N1Cc1ccccc1 (stereo not given)	-21%[12.7 µM]	-4%	28%	6%	5%	17%
CC(C)(C)n1[nH]c2c3c(ccc2c1=O)C(=O)c1ccccc1C3=O	?	-10%	18%	-21%	/	15%
Cc1noc(C)c1C(=O)Nc1ccc(S(=O)(=O)N2CCC(C)CC2)cc1	22µM*	-6%	33%	-11%	7%	/
Cc1ccc(Nc2ccc(N)cc2S(=O)(=O)O)cc1	32µM*	?	-1%	-31%	?	10%
CS(=O)(=O)c1ccc(C(=O)OCC(=O)NC2CCS(=O)(=O)C2)cc1[N+](=O)[O-] (stereo not given)	-50%	1%	40%	-13%	10%	18%
Cn1nnnc1SCC1=C(C(=O)O)N2C(=O)C(NC(=O)C(O)c3ccccc3)C2SC1 (stereo not given)	-34%[2.33 µM]	/	/	/	/	-66%
Cc1ccccc1N1C(=O)CC(Sc2nnc(-c3ccccc3)o2)C1=O (stereo not given)	7.9µM*	-5%	-2%	-6%	2%	10µM*
CC(=O)c1ccc(-c2ccc(C(=O)N3CCCc4ccccc43)o2)cc1	45µM*	?	-24%	?	-25%	-7%
CC(=O)c1c(C)[nH]c(C(=O)OCC(=O)Nc2ccc(Cl)c(S(=O)(=O)N(C)C)c2)c1C	/	71µM*	23%	-25%	-6%	3%
O=C(CS(=O)(=O)c1cccc2nsnc12)N1CCN(c2ccc(F)cc2)CC1	21%[59 µM]	0%	25%[57 µM]	-12%	/	/
CC(=O)c1ccc(NC(=O)C2=CC(c3ccc(C)cc3)=NS(=O)(=O)N2C)cc1	14µM*	?	-13%	?	/	/
CCN(CC)C(=O)c1ccc(/C=C/c2c[nH]c3ccccc23)[n+](C)c1	3.2µM*	-9%	19%	?	0%	-17%
O=C(Cc1ccccc1)N(Cc1cccnc1)c1nc2ccc(F)cc2s1	10%[59 µM]	-4%	50%	-1%	/	/
CCCN(CCC)CC(C)(C)NS(=O)(=O)c1ccc(Cl)cc1	?	?	?	2.5µM*	12%	-28%
